Measured values as given in PubChem BioAssay (NCI).
This is part of a sample that, as a whole, favours compounds with a hit. Of some 83,000 tested, about 20% had one in any assay.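 Method: cells in 96-well plates; compound added at one concentration; 48 h incubation; percent growth measured; values under 10 scored active.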 Calls of active or inactive are those of the source.

How the values were obtained:
Experiment in all cases: NCI-60 one-dose screen, 48 h (100 = growth as untreated, 0 = no growth, -100 = all killed)
Conditions in all cases: 10 µM
SR leukemia = system: SR leukemia
RPMI-8226 leukemia = system: RPMI-8226 leukemia
OVCAR-8 ovarian = system: OVCAR-8 ovarian
OVCAR-5 ovarian = system: OVCAR-5 ovarian
OVCAR-4 ovarian = system: OVCAR-4 ovarian
SK-OV-3 ovarian = system: SK-OV-3 ovarian
IGROV1 ovarian = system: IGROV1 ovarian
OVCAR-3 ovarian = system: OVCAR-3 ovarian
HS 578T breast = system: HS 578T breast
NCI/ADR-RES ovarian = system: NCI/ADR-RES ovarian
T-47D breast = system: T-47D breast
BT-549 breast = system: BT-549 breast
MDA-MB-435 melanoma = system: MDA-MB-435 melanoma
SW-620 colon = system: SW-620 colon
MCF7 breast = system: MCF7 breast
HCT-116 colon = system: HCT-116 colon
HCC-2998 colon = system: HCC-2998 colon
KM12 colon = system: KM12 colon

Measured: growth

O=C(CCCSc1nc(-c2ccccc2)cc(-c2ccc(Cl)cc2)n1)NO
active: RPMI-8226 leukemia -6.47% | OVCAR-5 ovarian 9.63% | OVCAR-3 ovarian 7.27% | NCI/ADR-RES ovarian -22% | MCF7 breast 4.12%
inactive: SR leukemia 26.3% | OVCAR-8 ovarian 14.2% | OVCAR-4 ovarian 22.3% | SK-OV-3 ovarian 11.7% | IGROV1 ovarian 22.3% | HS 578T breast 50.9% | T-47D breast 23.3% | BT-549 breast 38.6% | MDA-MB-435 melanoma 21.9% | SW-620 colon 17.4% | HCT-116 colon 11.9% | HCC-2998 colon 12.7% | KM12 colon 24.7%

O=[N+]([O-])c1cccc(/C=N/NC(=S)NC23CC4CC(CC(C4)C2)C3)c1
inactive: SR leukemia 81.4% | RPMI-8226 leukemia 93.1% | OVCAR-8 ovarian 40.6% | OVCAR-5 ovarian 101% | OVCAR-4 ovarian 39.5% | SK-OV-3 ovarian 62.4% | IGROV1 ovarian 76.3% | OVCAR-3 ovarian 85.9% | HS 578T breast 67.5% | NCI/ADR-RES ovarian 67.2% | T-47D breast 88.7% | BT-549 breast 100% | MDA-MB-435 melanoma 84.8% | SW-620 colon 88.5% | MCF7 breast 66.9% | HCT-116 colon 61.1% | HCC-2998 colon 103%

COc1ccc(/C(C#N)=C/c2ccccc2OC)cc1
inactive: SR leukemia 34.7% | RPMI-8226 leukemia 52.3% | OVCAR-8 ovarian 53.5% | OVCAR-5 ovarian 55.5% | OVCAR-4 ovarian 89.9% | SK-OV-3 ovarian 33.2% | IGROV1 ovarian 31.9% | OVCAR-3 ovarian 25.8% | HS 578T breast 47.8% | T-47D breast 26% | BT-549 breast 37.1% | SW-620 colon 22.8% | MCF7 breast 14.8% | HCT-116 colon 18.1% | HCC-2998 colon 50.2% | KM12 colon 32.2%
active: NCI/ADR-RES ovarian -0.0917% | MDA-MB-435 melanoma -19.4%

COc1cc(C(=O)N2CCN(c3cc4c(cc3F)c(=O)c(C(=O)NO)cn4C3CC3)CC2)cc(OC)c1OC
inactive: SR leukemia 95% | RPMI-8226 leukemia 85.2% | OVCAR-8 ovarian 106% | OVCAR-5 ovarian 98.1% | OVCAR-4 ovarian 101% | SK-OV-3 ovarian 103% | IGROV1 ovarian 110% | OVCAR-3 ovarian 108% | HS 578T breast 105% | NCI/ADR-RES ovarian 100% | T-47D breast 82.7% | BT-549 breast 105% | MDA-MB-435 melanoma 105% | SW-620 colon 99% | MCF7 breast 99% | HCT-116 colon 105% | HCC-2998 colon 110% | KM12 colon 104%

O=C(Nc1cc(Cl)cc2c1-c1ccc(Cl)cc1C2O)C(Cl)Cl (configuration not stated)
inactive: SR leukemia 82.3% | RPMI-8226 leukemia 65% | OVCAR-8 ovarian 86.5% | OVCAR-5 ovarian 94.8% | OVCAR-4 ovarian 62.9% | SK-OV-3 ovarian 102% | IGROV1 ovarian 73.2% | OVCAR-3 ovarian 97.3% | HS 578T breast 78.8% | NCI/ADR-RES ovarian 83.5% | T-47D breast 54.1% | BT-549 breast 95.3% | MDA-MB-435 melanoma 79.2% | SW-620 colon 79.5% | MCF7 breast 64.5% | HCT-116 colon 51.1% | HCC-2998 colon 95.2% | KM12 colon 76.4%

NS(=O)(=O)c1ccc(Br)cc1
inactive: SR leukemia 106% | RPMI-8226 leukemia 108% | OVCAR-8 ovarian 105% | OVCAR-5 ovarian 97.6% | OVCAR-4 ovarian 104% | SK-OV-3 ovarian 80.8% | IGROV1 ovarian 100% | OVCAR-3 ovarian 114% | HS 578T breast 110% | NCI/ADR-RES ovarian 97.7% | T-47D breast 84.7% | BT-549 breast 87.6% | MDA-MB-435 melanoma 105% | SW-620 colon 112% | MCF7 breast 94% | HCT-116 colon 81.4% | HCC-2998 colon 108%

O=C(O)COc1c(Cl)cc([N+](=O)[O-])cc1Cl
inactive: SR leukemia 82.3% | RPMI-8226 leukemia 101% | OVCAR-8 ovarian 99.3% | OVCAR-5 ovarian 95.7% | OVCAR-4 ovarian 108% | SK-OV-3 ovarian 92.3% | IGROV1 ovarian 93.6% | OVCAR-3 ovarian 113% | HS 578T breast 105% | NCI/ADR-RES ovarian 108% | T-47D breast 108% | BT-549 breast 90% | MDA-MB-435 melanoma 105% | SW-620 colon 110% | MCF7 breast 94.7% | HCT-116 colon 83.4% | HCC-2998 colon 101% | KM12 colon 98.1%

COc1cc(-c2csc(NC(=O)Nc3cc(C(F)(F)F)cc(C(F)(F)F)c3)n2)cc(OC)c1OC
active: RPMI-8226 leukemia -6.92% | SK-OV-3 ovarian 0.491% | OVCAR-3 ovarian -3.97% | T-47D breast -8.28% | BT-549 breast 0.972% | MCF7 breast 2.97% | HCT-116 colon 0.288%
inactive: SR leukemia 16.5% | OVCAR-8 ovarian 19.4% | OVCAR-5 ovarian 30.4% | OVCAR-4 ovarian 21.1% | IGROV1 ovarian 35.1% | HS 578T breast 31.2% | NCI/ADR-RES ovarian 10.4% | MDA-MB-435 melanoma 13% | SW-620 colon 26.5% | HCC-2998 colon 22.4%

Cc1nc2n(c(=O)c1CCN1CCC(c3noc4cc(F)ccc34)CC1)CCC[C@@H]2O
inactive: SR leukemia 93.8% | RPMI-8226 leukemia 111% | OVCAR-8 ovarian 97.5% | OVCAR-5 ovarian 88.6% | OVCAR-4 ovarian 105% | SK-OV-3 ovarian 103% | IGROV1 ovarian 105% | OVCAR-3 ovarian 106% | HS 578T breast 100% | NCI/ADR-RES ovarian 97.2% | T-47D breast 84.1% | BT-549 breast 99.4% | MDA-MB-435 melanoma 98.8% | SW-620 colon 101% | MCF7 breast 84.7% | HCT-116 colon 99.5% | HCC-2998 colon 109%

C[N+]1(CCCCC[N+]2(C)CCCC2)CCCC1
inactive: SR leukemia 97.4% | RPMI-8226 leukemia 61.7% | OVCAR-8 ovarian 78.1% | OVCAR-5 ovarian 72.9% | OVCAR-4 ovarian 97.4% | SK-OV-3 ovarian 68.9% | IGROV1 ovarian 105% | OVCAR-3 ovarian 107% | HS 578T breast 106% | NCI/ADR-RES ovarian 75% | T-47D breast 101% | BT-549 breast 77.8% | MDA-MB-435 melanoma 98.6% | SW-620 colon 98.3% | MCF7 breast 95.2% | HCT-116 colon 107% | HCC-2998 colon 119% | KM12 colon 102%

OC[C@H]1OC([S-])[C@H](O)[C@@H](O)[C@@H]1O.[Au+] (some centres not stated)
inactive: SR leukemia 41.7% | RPMI-8226 leukemia 80.6% | OVCAR-8 ovarian 104% | OVCAR-5 ovarian 129% | OVCAR-4 ovarian 96.9% | SK-OV-3 ovarian 120% | IGROV1 ovarian 119% | OVCAR-3 ovarian 128% | HS 578T breast 73.3% | NCI/ADR-RES ovarian 101% | T-47D breast 85.5% | BT-549 breast 87.1% | MDA-MB-435 melanoma 83.3% | SW-620 colon 101% | MCF7 breast 72.8% | HCT-116 colon 99%

O=C(CSc1nccc(Nc2cccc3ccccc23)n1)c1ccc(Cl)cc1
inactive: SR leukemia 90.9% | RPMI-8226 leukemia 80% | OVCAR-8 ovarian 92.3% | OVCAR-5 ovarian 87.4% | OVCAR-4 ovarian 98.7% | SK-OV-3 ovarian 86.4% | IGROV1 ovarian 69% | OVCAR-3 ovarian 99.5% | HS 578T breast 99.7% | NCI/ADR-RES ovarian 93.7% | T-47D breast 76.1% | BT-549 breast 102% | MDA-MB-435 melanoma 101% | SW-620 colon 92.7% | MCF7 breast 99.5% | HCT-116 colon 67.5% | HCC-2998 colon 101%

CC(C)Cc1ccc([C@H](C)C(=O)O)cc1
inactive: SR leukemia 99.9% | RPMI-8226 leukemia 115% | OVCAR-8 ovarian 107% | OVCAR-5 ovarian 107% | OVCAR-4 ovarian 115% | SK-OV-3 ovarian 119% | IGROV1 ovarian 116% | OVCAR-3 ovarian 111% | HS 578T breast 110% | NCI/ADR-RES ovarian 108% | T-47D breast 102% | BT-549 breast 107% | MDA-MB-435 melanoma 103% | SW-620 colon 110% | MCF7 breast 94.8% | HCT-116 colon 103% | HCC-2998 colon 108%

C=CCn1c(SCC(=O)Nc2ccc(C(=O)/C=C/c3ccc(OC)cc3)cc2)nnc1-c1ccc(OC)c(OC)c1
inactive: SR leukemia 58.7% | RPMI-8226 leukemia 34.3% | OVCAR-8 ovarian 79.8% | OVCAR-5 ovarian 110% | OVCAR-4 ovarian 73.8% | SK-OV-3 ovarian 98% | IGROV1 ovarian 94.4% | OVCAR-3 ovarian 89.6% | HS 578T breast 86.4% | NCI/ADR-RES ovarian 86.4% | T-47D breast 58.3% | BT-549 breast 75.8% | MDA-MB-435 melanoma 86.7% | SW-620 colon 97.2% | MCF7 breast 43.5% | HCT-116 colon 55.5% | HCC-2998 colon 94.6% | KM12 colon 87.9%

Cc1cccc(N=Cc2ccccc2O)c1C
inactive: SR leukemia 111% | RPMI-8226 leukemia 96.9% | OVCAR-8 ovarian 98.2% | OVCAR-5 ovarian 108% | OVCAR-4 ovarian 104% | SK-OV-3 ovarian 108% | IGROV1 ovarian 115% | OVCAR-3 ovarian 113% | HS 578T breast 101% | NCI/ADR-RES ovarian 101% | T-47D breast 106% | BT-549 breast 90% | MDA-MB-435 melanoma 102% | SW-620 colon 112% | MCF7 breast 98.8% | HCT-116 colon 106% | HCC-2998 colon 104% | KM12 colon 114%

CN(C)c1ncnc2c1nnn2C1OC(CO)C(O)C1O (configuration not stated)
active: RPMI-8226 leukemia -4.55% | OVCAR-8 ovarian 8.85% | SK-OV-3 ovarian 4.66% | IGROV1 ovarian 3.79% | OVCAR-3 ovarian -18.8% | MDA-MB-435 melanoma 8.72% | MCF7 breast 6.74% | HCC-2998 colon 8.01%
inactive: SR leukemia 31.3% | OVCAR-5 ovarian 26.8% | OVCAR-4 ovarian 23.4% | HS 578T breast 19.8% | NCI/ADR-RES ovarian 15.3% | T-47D breast 10.5% | BT-549 breast 46.1% | SW-620 colon 19.1% | HCT-116 colon 17.2% | KM12 colon 13.7%

c1ccc(/C(=N\Nc2ccc3ccccc3n2)c2ccccn2)cc1
inactive: OVCAR-8 ovarian 11.1% | OVCAR-5 ovarian 51.1% | OVCAR-4 ovarian 10.1% | SK-OV-3 ovarian 20.5% | OVCAR-3 ovarian 22.1% | HS 578T breast 14.7% | NCI/ADR-RES ovarian 11.4% | T-47D breast 16.5% | BT-549 breast 12.3% | MDA-MB-435 melanoma 23.4% | SW-620 colon 22.6% | MCF7 breast 12.2% | HCC-2998 colon 45.5%
active: SR leukemia -23.6% | RPMI-8226 leukemia 9.21% | IGROV1 ovarian 2.49% | HCT-116 colon 9.03%
